Results on 77 compounds are retold here after PubChem BioAssay AID489018 (Southern Research Specialized Biocontainment Screening …, 2010).

In all, about 2,300 compounds went through this assay and about 350 (15%) were called active. The rule behind the calls is not given here. Not all results are given here. Measured potencies and affinities stand elsewhere.

The nature of this assay: HepG2 cell cytotoxicity, dose response, cytotoxicity control for non-replicating M. tuberculosis project (AID 489018).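 Note: HepG2 human liver cells.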 The note with it: series mostly up to 20 µM.
Consider `Cc1ccccc1NC(=O)c1nc[nH]c1C(=O)NCc1ccccc1`, for which the compound was called inactive.
For the compound `O=C(COC(=O)CCc1c[nH]c2ccccc12)Nc1cc([N+](=O)[O-])ccc1Cl`, the compound was called inactive.
With `C[C@H](NC(=O)c1[nH]cnc1C(=O)Nc1ccccc1)C(=O)OC(C)(C)C`, the result was inactive.
As for `O=c1c2c(nc3c(-c4ccccc4)c[nH]n13)CCCC2`, the compound was classed as inactive.
In the case of `Cc1ccc(-c2noc(CCCC(=O)Nc3cccnc3)n2)cc1` it was “inactive”.
Then `CCCCNC(=O)COC(=O)c1cc(F)c(F)cc1Cl`, with “inactive”.
`O=C(/C=C/Nc1ccccc1O)c1ccco1`: the outcome was inactive.
As to `O=C(CCNc1ccc(F)cc1)c1ccco1`, the compound was classed as inactive.
Take `COc1ccc(C(=O)COC(=O)c2ccccc2O)c(OC)c1`: the compound was called inactive.
Then `CCCS(=O)(=O)c1nnnn1-c1cccc(OC)c1`, with “inactive”.
Then `CCOC(=O)Cn1cc(C#N)c2cccc(CC)c21`, with “inactive”; and `CCn1c(NC(=O)c2ccccc2)nc2ccccc21`, with “inactive”; and `CCOC(=O)COc1ccc2c(c1)c(C(C)=O)c(C)n2Cc1ccccc1`, with “inactive”.
Then `CCOC(=O)C(C)Oc1ccc(OCc2ccccc2)cc1` (configuration not stated), with “inactive”; and `CC(C)(C)NC(=O)c1ccc(NC(=O)c2ccccc2-c2ccccc2C(=O)O)cc1`, with “inactive”.
With `CSc1ccc(N=Nc2c(C)[nH]n(C)c2=O)cc1`, the compound was classed as inactive.
Turning to `Nc1nc2ccccc2n1CCOc1ccccc1Cl`, the compound was classed as inactive.
In the case of `C/C(=N\NC(=O)c1ccc([N+](=O)[O-])c(C)c1)c1ccccc1Cl`, the call was inactive.
Turning to `C/C(=N\NC(=O)c1ccccc1)c1nc2ccccc2n1C`, the result was inactive.
In the case of `Cc1ccc(N2NC(=O)/C(=C/C=C/c3ccco3)C2=O)cc1C` it was “inactive”; in that of `c1ccc(CSc2ccc(-c3ccccn3)nn2)cc1`, “inactive”.
Then `COC(=O)/C(=C1/Oc2cc(C)oc(=O)c2S1)C(F)(F)F`, with “inactive”; and `Cc1ccc(C)c(-c2nnc(NC(=O)c3ccc([N+](=O)[O-])o3)o2)c1`, with “inactive”.
With `O=C(Nc1cccc(S(=O)(=O)N2CCCCC2)c1)c1ccc([N+](=O)[O-])o1`, the outcome was inactive.
Take `O=C(Nc1cccc(Cl)c1N1CCCC1)c1ccc([N+](=O)[O-])o1`: the call was inactive.
As to `O=C(Nc1nc2c(Cl)cccc2s1)c1ccc([N+](=O)[O-])o1`, the call was inactive.
As for `O=C(Nc1ccc(Cc2ccncc2)cc1)c1ccc([N+](=O)[O-])o1`, the outcome was inactive.
Then `O=C(Nc1ccccc1N1CCN(C(=O)c2ccc(Cl)cc2)CC1)c1ccc([N+](=O)[O-])o1`, with “inactive”; and `Cc1ccc(-n2nnnc2CNC(=O)c2ccc([N+](=O)[O-])o2)cc1C`, with “inactive”; and `O=C(Nc1ccc(S(=O)(=O)N2CCOCC2)cc1)c1ccc([N+](=O)[O-])o1`, with “inactive”.
For the compound `CCNC(=O)COC(=O)c1ccc(-c2nc3ccccc3s2)s1`, the compound was called inactive.
In the case of `O=C(CCN1CCN(C/C=C/c2ccccc2)CC1)Nc1ccc(Cl)cc1`, the call was inactive.
For the compound `O=C(COc1ccc(F)cc1)N/N=C/c1cccc2cccnc12`, the result was inactive.
Then `CCCn1nnnc1NC(=O)c1ccc2ccccc2c1`, with “inactive”.
Then `COCCn1c(C)cc(C(=O)COC(=O)c2ccc([N+](=O)[O-])o2)c1C`, with “inactive”.
Then `CC(=O)Oc1c(-c2ccc(Br)o2)oc2ccccc2c1=O`, with “inactive”; and `C=CCn1c(O)c(C2=c3ccccc3=NC2=O)c2ccccc21`, with “inactive”.
With `O=C1c2cc([N+](=O)[O-])cc3cc([N+](=O)[O-])cc(c23)C(=O)N1c1ccccn1`, the outcome was inactive.
In the case of `CCCCNC(=O)COC(=O)c1cc(Br)ccc1Cl` it was “inactive”; in that of `O=C(Nc1nc(-c2ccccn2)cs1)c1ccc([N+](=O)[O-])o1`, “inactive”.
In the case of `Cc1ccc(CNC(=O)c2ccc([N+](=O)[O-])o2)cc1` it was “inactive”; in that of `O=C(Nc1cccnc1)c1ccc(-c2ccc(Cl)cc2)o1`, “inactive”.
Regarding `O=C(Nc1ccccn1)c1ccc([N+](=O)[O-])o1`, the call was inactive.
In the case of `O=C(Nc1nccs1)c1ccc(-c2ccc(Cl)cc2)o1`, the compound was called inactive.
Then `O=C(Nc1ncccn1)c1ccc([N+](=O)[O-])o1`, with “inactive”; and `CCOC(=O)c1cc(-c2csc(COc3ccc(Cl)cc3)n2)on1`, with “inactive”.
Then `Cc1cccc(NC(=O)COC(=O)CCc2c[nH]c3ccccc23)c1C`, with “inactive”; and `CC(OC(=O)c1ccc2c(=O)n3c(nc2c1)CCCCC3)C(=O)Nc1ccc(Cl)cn1` (configuration not stated), with “inactive”; and `C=CCn1c(NC(=O)c2ccccc2)nc2ccccc21`, with “inactive”.
As for `C/C(=N/NC(=O)c1ccncc1)C1=C(O)CC(C)(C)CC1=O`, the call was inactive.
Then `C=Cc1cccc(NC(=O)COc2ccccc2)c1`, with “inactive”; and `Cc1ccc(NCCC(=O)c2cccs2)cc1Cl`, with “inactive”; and `CCOC(=O)COc1ccc2c(c1)c(C(=O)OCC)c(C)n2CC`, with “inactive”.
Regarding `Cc1cc(C)c2nc(/N=C(\N)NC(=O)Nc3ccccc3)nc(C)c2c1`, the result was inactive.
Consider `NC(N)=Nc1nc(-c2ccccc2)c2ccccc2n1`, for which the call was inactive.
In the case of `CCC(CC)c1nnc(NC(=O)c2ccc3ccccc3n2)s1` it was “inactive”; in that of `Cc1ccc(NC(=O)CO/N=C/c2ccccc2C)c(C)c1`, “inactive”; in that of `CCCCCCNC(=O)c1ccc(Br)o1`, “inactive”.
With `CC(=O)CCC1CC(c2ccc(Cl)cc2)=NO1` (configuration not stated), the compound was called inactive.
For `COc1cccc2cc(C(=O)NCc3ccc(F)cc3)c(=N)oc12`, the call was inactive.
In the case of `O=[N+]([O-])c1cncc([N+](=O)[O-])c1Nc1ccccc1Cl` it was “inactive”; in that of `Cc1cc(Br)ccc1OCC(=O)NNC(=O)c1cnccn1`, “inactive”; in that of `Cc1ccc(C(=O)C=CNNC(=O)c2ccccc2)cc1`, “inactive”.
In the case of `Cc1nc(C(=O)Nc2ccccc2)sc1C(=O)Nc1ccccc1`, the call was inactive.
For the compound `CNC(=O)c1[nH]cnc1C(=O)Nc1ccc(Cl)cc1`, the compound was classed as inactive.
Then `O=C(CN1CCOCC1)N/N=C/c1ccc(-c2ccc(Br)cc2)o1`, with “inactive”; and `CCOCC(=O)Nc1ccc(C)c(Cl)c1`, with “inactive”; and `CCC(C)(C)NC(=O)c1ccc(Br)o1`, with “inactive”.
Take `O=C(Nc1ccccc1)c1ccc(Br)o1`: the compound was called inactive.
Regarding `O=C(O)CCCCCN1C(=O)/C(=C\c2ccncc2)SC1=S`, the outcome was inactive.
Then `CCn1c(-c2ccco2)nc2ccccc21`, with “inactive”.
Then `COc1cccc(COC(=O)c2sc3nc4n(c(=O)c3c2C)CCC4)c1OC`, with “inactive”; and `Cc1cccc(NC(=O)c2ccc([N+](=O)[O-])s2)n1`, with “inactive”.
Then `COc1ccc(NC(=O)c2cnc(SC)nc2)cc1`, with “inactive”; and `Cc1ccccc1-n1sc2cc(F)ccc2c1=O`, with “inactive”; and `CN(CCCCOc1ccc(F)cc1)Cc1ccccc1`, with “inactive”.
Take `O=C(Nc1ccn(Cc2ccccc2)n1)c1ccc(F)cc1`: the call was inactive.
